# Compounds with a hit are over-represented: about 18% of the library has one in this group of screens.
# PLK1 PBD inh – qHTS for Inhibitors of PLK1-PDB (polo-like kinase 1 - polo-box domain): Primary Screen | Serine/threonine-protein kinase PLK1 (Homo sapiens), P53350 | Plk1 PBD binding of FITC phosphopeptide, fluorescence polarization | Potency, µM, for the others: max response, negative = inhibition, hits mostly inhibitors | 2.8% of 360,000 active; note: series mostly up to about 57 µM; nearly all actives have a fitted effect of over 65% in size
# Target sequence (P53350 whole entry, looked up, the tested form may be a part): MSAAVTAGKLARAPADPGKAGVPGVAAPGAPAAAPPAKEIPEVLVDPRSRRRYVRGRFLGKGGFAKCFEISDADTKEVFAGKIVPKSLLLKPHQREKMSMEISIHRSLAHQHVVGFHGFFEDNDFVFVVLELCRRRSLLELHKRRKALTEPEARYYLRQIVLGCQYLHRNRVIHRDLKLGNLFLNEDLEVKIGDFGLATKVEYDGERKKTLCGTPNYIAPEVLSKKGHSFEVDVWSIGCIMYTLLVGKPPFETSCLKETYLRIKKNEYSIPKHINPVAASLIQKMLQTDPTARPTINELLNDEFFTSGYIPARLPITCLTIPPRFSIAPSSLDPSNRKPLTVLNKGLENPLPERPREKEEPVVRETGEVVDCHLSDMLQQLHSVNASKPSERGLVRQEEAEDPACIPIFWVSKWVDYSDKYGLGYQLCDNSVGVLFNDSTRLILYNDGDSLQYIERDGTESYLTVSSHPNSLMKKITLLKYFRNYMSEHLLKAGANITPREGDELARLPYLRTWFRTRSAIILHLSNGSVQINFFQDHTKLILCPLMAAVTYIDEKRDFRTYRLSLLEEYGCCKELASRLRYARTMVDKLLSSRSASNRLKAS
# VDR inhibitor – Inhibitors of the vitamin D receptor (VDR): qHTS; Vitamin D3 receptor (Homo sapiens), P11473; VDR-SRC2-3 peptide fluorescence polarization, 2 h; Potency, µM, for the others: max response, negative = inhibition, hits mostly inhibitors; 0.93% of 400,000 active
#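 Two reagent solutions held at 4 deg C in the dark were dispensed, compounds pinned at 23 nl, and the mixture incubated 2 h at room temperature. Read-out: fluorescence polarization of VDR–SRC2-3 peptide binding.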
# KAT2A inh – qHTS Assay for Inhibitors of GCN5L2. Histone acetyltransferase KAT2A (Homo sapiens), Q92830. GCN5L2 HAT assay, ThioGlo1 CoA-SH fluorescence. Potency, µM (titrated, usually from 58.9 µM), for inactives: top-dose activity change, negative = inhibition, hits mostly inhibitors. 0.21% of 390,000 active. AID 504327, 2011
#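 GCN5L2 (20nM final) in 50mM HEPES, 0.1mM EDTA pH 7.5, 0.01% Tween-20 was preincubated 15 min at room temperature with compound, then given ThioGlo1 (50uM), H3(1-25) peptide (75uM) and acetyl-CoA (70uM); CoA-thiol fluorescence (Ex340/Em540) was read at 0 and 20 min.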
# TDP1 cell CPT – qHTS for Inhibitors of human tyrosyl-DNA phosphodiesterase 1 (TDP1): qHTS in cells in presence of CPT | chicken DT40 Tdp1-/-;hTDP1 cells + 20 nM CPT, ATP luminescence, 48 h | 12% of 420,000 active | Potency, µM (titrated, usually from 46.2 µM), for the others: top-dose activity change, negative = growth inhibition, usual class: inhibitors; note: nearly all actives have a fitted effect of over 55% in size
#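 Cell growth measured by CellTiter-Glo luminescence after a minimum 48 h, 37 C compound exposure with 20 nM CPT in Tdp1-knockout DT40 cells stably expressing hTDP1, seeded 400/well; qHTS titration format.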
# TDP1 cell noCPT – qHTS for Inhibitors of human tyrosyl-DNA phosphodiesterase 1 (TDP1): qHTS in cells in absence of CPT. DT40 Tdp1-/- hTDP1 cells, no CPT, ATP luminescence, 48 h. Potency, µM (titrated, usually from 46.2 µM), for inactives: at the highest dose activity change, negative = growth inhibition, most hits filed as inhibitors. 15% of 420,000 active; note: nearly all actives have a fitted effect of over 55% in size
#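 Compound effects on proliferation are scored in DT40 Tdp1-/-;hTDP1 cells in the absence of CPT. ATP levels (CellTiter-Glo luminescence) are recorded after a ≥48 hr, 37 °C incubation.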
# TDP1 inh – qHTS Assay for Inhibitors of Tyrosyl-DNA Phosphodiesterase (TDP1). Tyrosyl-DNA phosphodiesterase 1 (Homo sapiens), Q9NUW8. recombinant TDP1, AlphaScreen DNA substrate cleavage. Potency, µM (titrated, usually from 130 µM), inactives show at the top dose activity change, negative = inhibition, most hits filed as inhibitors. 0.28% of 350,000 active; note: nearly all actives have a fitted effect of over 40% in size
#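 AlphaScreen read-out: signal falls as enzyme removes the 3' tyrosine-FITC from a 5'-biotinylated DNA oligo (15 nM, 5 min, RT). Enzyme was E. coli-made recombinant Tdp1 at 1 nM, exposed to compound for 15 min beforehand; beads 10 ug/ml, 10 min.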
# The depositor's hits bear a star; ? = inconclusive; nt = no result shown; [ ] = remark or other dose. Calls come from the whole dose curve; as a rule, active = well fitted curve in the direction sought with a large enough effect; inconclusive = small, poorly fitted or top-dose-only effect, or another doubt; inactive = no such curve, though single readings can be large; an effect the other way counts as inactive or inconclusive. % is set by controls: 0 for no effect and ±100 for the full control effect; potency is the fitted concentration of half-maximal effect.
SMILES,PLK1 PBD inh,VDR inhibitor,KAT2A inh,TDP1 cell CPT,TDP1 cell noCPT,TDP1 inh
COc1ccc(-n2c(SCC(=O)NCC3CCCO3)nc3c(c2=O)SC(C)C3)cc1 (stereo not given),-5%,7%,0%,-4%,2%,1%
Fc1ccc(-n2ncc3c(NC4CCCCCC4)ncnc32)cc1,nt,11%,-2%,23µM*,23µM*,-3%
CCOc1cc(/C=C2/C(=O)N(c3ccccc3)N=C2C)ccc1OC(=O)c1ccco1,1.5µM*,?,-19%,?,?,9%
C=CCc1cccc(/C=N/n2cnnc2)c1O,-19%,33%,0%,-21%,?,5%
O=c1[nH]c(=O)n2c(c1-c1ccccc1)OC(CBr)C2 (stereo not given),-23%,nt,nt,-8%,-17%,nt
CCc1nc2c(OCCOc3ccc(F)cc3)cccn2c1N(C)C(=O)CC(C)C,-4%,nt,nt,16µM*,10µM*,nt
Cc1ccsc1CN(C(=O)c1oc2ccccc2c1C)C1CCS(=O)(=O)C1 (stereo not given),nt,20%,-5%,8.2µM*,5.2µM*,5%
Cc1ccc(C(C)C)c(Oc2cnccn2)c1,0%,31%,-17%,-1%,18%,nt
O=C(Nc1ccc2c(c1)OCCO2)C(=O)NC1CC1,5%,-8%,-5%,-17%,-27%,-7%
O=C(N/N=C/c1ccc(Cl)cc1)c1n[nH]c2c1CCCC2,-1%,5%,5%,0.58µM*,0.92µM*,nt
CCCC(=O)Nc1ccccc1NC(=O)c1ccc(OC)cc1,-20%,-1%,-8%,19%,0%,-3%
CCN(C(=O)COC(=O)C12CC3CC(CC(NC(C)=O)(C3)C1)C2)C1CCCCC1,0%,0%,10%,?,21µM*,-8%[0.505 µM]
CCN(CC)S(=O)(=O)c1cc(-c2ccc(=O)n(C(C)C(=O)Nc3cccc(C#N)c3)n2)ccc1C (stereo not given),nt,8%,-10%,?,?,4%
NC(=O)COC(=O)c1ccccc1Nc1ccc(SC(F)F)cc1,-15%,-16%,1%,-19%,?,3%
COc1ccc(N2CCN(C(=O)c3ccc4nc(N5CCCCC5)sc4c3)CC2)cc1,?,14%,3%,?,-20%,8%
COC(C(=O)Nc1ccnn1C1CCN(Cc2ccc(Cl)s2)CC1)c1ccccc1 (stereo not given),-6%,3%,-1%,?,?,4%
CN1CCN(C2Cc3ccccc3Sc3ccc(S)cc32)CC1 (stereo not given),nt,-19%,12%,nt,nt,16%
Cc1ccc(CN2CCN(CCCn3cccn3)CC2CCO)cc1 (stereo not given),-20%,16%,-26%,-23%,?,-3%
O=C1NC(=O)C(=Cc2ccccc2[N+](=O)[O-])S1,13µM*,?,nt,?,21µM*,nt
C=CCc1ccc(OCCN2CCc3ccccc3C2)c(OC)c1,-13%,6%,-4%,?,16µM*,-2%
Cc1ccc(Nc2nc(N)c([N+](=O)[O-])c(NCc3ccco3)n2)cc1C,-16%,-11%,-15%,26µM*,?,9%
COc1cccc(N2CCN(C(=O)C3CCCN(S(=O)(=O)c4ccc(Br)s4)C3)CC2)c1 (stereo not given),nt,-4%,-1%,?,?,8%
COc1cccc(NC(=O)COc2ncnc3sc(C)c(C)c23)c1,2%,-6%,-10%,10%,-8%,7%
COC(=O)C1CCN(C(=O)COC(=O)c2ccc(N3CCCC3=O)cc2)CC1,6%,6%,0%,4%,0%,0%
O=C(N/N=C/c1ccc(-c2ccccc2[N+](=O)[O-])o1)c1cccnc1,?,?,-22%,16µM*,?,9%
SMILES,PLK1 PBD inh,VDR inhibitor,KAT2A inh,TDP1 cell CPT,TDP1 cell noCPT,TDP1 inh
COc1ccc(NC(=O)c2ccc3c(SCC(=O)O)c4c(nc3c2)CCC4)c(OC)c1,nt,-11%,-23%,0%,-1%,nt
Cn1c(=O)c2c(nc(N3CCCCCC3)n2CCSc2nc3ccccc3o2)n(C)c1=O,-8%,-13%,-4%,7.3µM*,23µM*,-7%
CCCCCOc1ccc(C(C)(O)C(CN2CCOCC2)c2ccccc2)cc1 (stereo not given),-7%,1%,-10%,?,21µM*,nt
CC1CCCN(S(=O)(=O)c2ccc3c(c2)CCN3C(=O)C2CCC2)C1 (stereo not given),2%,7%,-2%,-23%,-29%,2%
COc1ccc(C(C(=O)NC2CCCC2)N(C(=O)c2snc(C(N)=O)c2N)c2cccc(O)c2)cc1 (stereo not given),?,11%,-2%,?,13µM*,0%[0.0935 µM]
CCOC(=O)C1=C(COC(=O)/C=C/c2ccc(O)c(OC)c2)NC(=O)NC1C (stereo not given),-1%,-12%,-5%,?,?,1%
CCOC(=O)c1ccc(NCCc2ccc(OC)c(OC)c2)c(N)c1,-5%,-17%,-1%,6%,?,nt
CC(=O)Nc1nc(C)c(-c2csc(Nc3ccccn3)n2)s1,-2%,74%,-3%,10µM*,13µM*,-4%
C=CC[n+]1ccc(/C=C2\C=Cc3cc(C)ccc3N2CC)c2ccccc21,-18%,-21%,-23%,0.29µM*,0.21µM*,10%
CCOC(=O)[C@]12CCCC=C1N(CCC1=CCCCC1)C(=O)[C@H](CC(=O)N1CCC(c3ccccc3)CC1)C2,1%,nt,nt,?,15µM*,nt
O=S(=O)(NC1c2cccc3cccc(c23)C1N1CCNCC1)c1ccc(Cl)cc1 (stereo not given),-6%,15%,-1%,13µM*,12µM*,0%
COc1ccc(C)cc1S(=O)(=O)N1CCCC(C(=O)N2CCN(c3ccccc3F)CC2)C1 (stereo not given),0%,-10%,-8%,?,23µM*,7%
